The list is not random: actives were taken first. Their share in the collection is about 2.8%.
KLK7 zymogen act: proKLK7 (human) activation, primary screen. purified proKLK7, EDANS-DABCYL substrate fluorescence; 100% is mature enzyme control, 0% vehicle. activation, % at 7 µM. 370,000 tested, 0.9% active. P49862;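 active = activation above the mean of all tested compounds plus 3 SD, computed per campaign excluding outliers beyond control limits, cut at about 13% in these data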
Target sequence (P49862 whole entry, looked up): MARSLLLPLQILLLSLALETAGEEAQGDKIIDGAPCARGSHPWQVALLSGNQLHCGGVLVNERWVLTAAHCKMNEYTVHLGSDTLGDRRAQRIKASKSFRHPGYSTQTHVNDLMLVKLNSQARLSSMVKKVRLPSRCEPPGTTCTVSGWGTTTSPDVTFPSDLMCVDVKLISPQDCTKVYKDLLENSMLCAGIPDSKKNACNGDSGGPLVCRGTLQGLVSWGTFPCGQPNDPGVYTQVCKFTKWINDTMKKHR
MsrA inh: bovine MsrA inhibition | purified bovine MsrA, absorbance read-out | inhibition, % at 15.5 µM | 360,000 tested, 0.75% active;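 also: 0% = vehicle wells with enzyme and 100% = reference inhibitor wells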
bovine MsrA act: activators of bovine methionine sulfoxide reductase A. purified bovine MsrA, absorbance read-out. activation, % at 10.6 µM. 360,000 tested, 0.3% active. AID 602163; in the data active = activation above about 7.5%;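 also: 0% = vehicle and 100% = reference activator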
SMARCA2 act: activators of SMARCA2 function; MG213 cells, MMTV-luciferase reporter, dexamethasone, overnight; AID 652017; 370,000 tested, 1% active; activation, % at 9.1 µM; in the data active = activation above about 7.8%;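 also: 0% = vehicle wells and 100% = reference activator wells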
MsrA inh confirm: bovine MsrA inhibition, confirmed. shares compounds with MsrA inh. purified bovine MsrA, absorbance read-out. inhibition, % at 15.5 µM. 2,300 tested, 41% active. AID 651822;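 also: coupled to thioredoxin reductase with NADPH and selenocystamine and DMSO as substrate; 0% = vehicle only and 100% = full effect of reference inhibitor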
Active calls of the source: *; . = not tested or not shown. Rule as the data show it, unless noted: active = inhibition above about 4.5%; inactive = the rest.

SMILES	KLK7 zymogen act	MsrA inh	bovine MsrA act	SMARCA2 act	MsrA inh confirm
Cc1ccc(/C=C(\C#N)C(=O)NC(C)C)o1	-1	6.1*	-17	-1	5.0*
CN(C)c1ccc(C=NCC2COc3ccccc3O2)cc1 (configuration not stated)	0	5.5*	-5	-2	5.2*
COc1ccc(/C=C\C(=O)c2c(O)ccc3c(C)cc(=O)oc23)cc1	0	5.3*	-9	2	4
C#Cc1cccc(Nc2nc(NCCOC)nc3ccsc23)c1	0	12*	-4	0	11*
CNC(=S)N1N=C(c2ccc(Br)cc2)CC1c1ccc(OC)cc1 (configuration not stated)	-1	5.7*	-5	-3	3
CC(Nc1nc2ccccc2n2cnnc12)c1ccccc1 (configuration not stated)	1	12*	-9	5	7.2*
CN(C)C1=NC(=O)/C(=C\c2ccccc2)S1	0	6.5*	-2	0	3
CCOc1cc(OCC)cc(C(=O)N2CCC[C@H]2C(=O)N2CCC[C@H]2C(=O)NCc2cccc(OC)c2)c1	-1	-1	-2	-6	.
COc1ccc(-c2nc(=S)c3c(n2CCN2CCOCC2)CC(C)(C)OC3)cc1	0	4.9*	-12	2	4
Cc1cc(C)c(C#N)c(SCC(=O)C(C)(C)C)n1	1	-1	-3	2	.
COc1ccc(NC(=O)COC(=O)C2CCCCC2)c([N+](=O)[O-])c1	1	12*	-3	0	8.1*
COc1cc(/C=N/NC(=O)c2ccc3c(c2)OCO3)ccc1O	1	6.3*	-4	1	4
N#CC1=C(N)Oc2cc3ccccc3cc2C1c1cccnc1 (configuration not stated)	0	7.6*	-5	-2	2
O=C1CCC(C(=O)N2CCCCCCC2)CN1Cc1cccc(C(F)(F)F)c1 (configuration not stated)	0	2	-2	-1	.
Clc1cccc(-c2cccc3nccn23)c1	8	1	-3	-5	.
O=C1c2ccccc2C(=O)c2c1oc(C(F)(F)F)c2C(=O)c1ccccc1	1	51*	2	1	58*
COc1ccc2c(C)c(CC(=O)N3CCN(C(=O)C4COc5ccccc5O4)CC3)c(=O)oc2c1 (configuration not stated)	3	2	-11	-2	.
COc1cc(/C=N\NC(=O)c2sc(N)nc2C)cc(OC)c1OC	0	7.0*	-7	-1	5.2*
O=c1/c(=C/c2ccco2)sc2n1CN(c1cccc(Br)c1)CN=2	1	5.2*	7	1	2
O=C(CC1S/C(=N/N=C/c2c[nH]c3ccccc23)NC1=O)Nc1ccccc1 (configuration not stated)	-1	4	-6	0	.
COc1cccc(C(=O)NCC2CCN(C(=O)C(=O)c3cc4ccccc4o3)CC2)c1	1	2	.	-8	.
COc1cc(/C=N\NC(=O)c2c(C)nc3cc(C)ccn23)ccc1O	0	7.1*	-11	1	6.4*
CC(=O)Oc1ccc2c(=O)c(/C=N/c3cc(=O)[nH]c(=S)[nH]3)coc2c1	0	5.5*	-1	5	4
Cc1ccn2c(C(=O)N/N=C\c3ccc4c(c3)OCO4)c(C)nc2c1	0	7.3*	-10	-3	5.5*
O=C(CN1C(=O)NC2(CCCCC2)C1=O)N1CCN(S(=O)(=O)c2ccc(F)c(F)c2F)CC1	0	1	3	-1	.
SMILES	KLK7 zymogen act	MsrA inh	bovine MsrA act	SMARCA2 act	MsrA inh confirm
Fc1cccc(/C=N/Nc2ncnc3nc[nH]c23)c1	0	5.2*	-4	6	4
COc1ccc(/C=C2\Oc3cc(OCC(=O)N4CC(O)C[C@H]4C(=O)O)ccc3C2=O)c(OC)c1OC (some centres not stated)	1	4.9*	1	2	3
COCCCNC(=O)CSc1nc2c(sc(=S)n2-c2cc(Cl)ccc2OC)c(=O)[nH]1	0	5.8*	-14	0	4
O=C1NC[C@@H](CCCCN2C[C@H](Cc3ccccc3)N(Cc3ccccc3)C(=O)C2=O)N(Cc2ccccc2)C1=O	0	0	2	0	.
Clc1ccccc1-c1ccc(/C=N/n2cnnc2)o1	-1	5.7*	-9	-2	5.5*
COc1cc(/C=N/NC(=O)/C(=C\c2ccc3c(c2)OCO3)NC(=O)c2ccccc2)ccc1O	0	8.7*	-7	-2	4.9*
CCOc1ncccc1C(=O)Nc1ccc2c(c1)OCO2	0	5.0*	-3	1	5
CCCNC(=S)N(Cc1ccccc1)Cc1nc2ccccc2c(=O)[nH]1	2	47*	-7	-6	-1
CCN1CCN(CCCN(Cc2ccco2)C(=S)Nc2ccc(Cl)c(C)c2)CC1	-1	-1	2	0	.
Nc1nc(SCc2ccccc2)c2ncn(CCO)c2n1	0	0	-9	-5	.
CCN(CC(=O)Nc1cc(Cl)ccc1C)C(=O)c1oc2ccc(OC)cc2c1C	-1	0	0	0	.
CCOC(=O)[C@@]12CCC3=C1N(CCC3)C(=O)[C@H](CC(=O)NCC13CC4CC(CC(C4)C1)C3)C2	0	.	.	-2	.
COc1ccc(NC(=O)CCOc2ccccc2C)cc1S(=O)(=O)N1CCCCC1	1	0	1	-3	.
CC1CCc2cc(F)ccc2N1C(=O)c1cccs1 (configuration not stated)	1	0	-3	-1	.
COc1ccccc1CNC(=O)COC(=O)c1cccnc1SCC(=O)NCc1ccccc1OC	0	0	-2	2	.
C=CCOC(=O)Nc1nc(CCNC(=O)OC(C)(C)C)c(C(=O)OC)s1	0	0	.	1	.
COc1ccc(/C=C/C(=O)NC(=S)NNC(=O)c2cnccn2)cc1	0	1	-4	-1	.
COc1cc(C=NNC(=O)c2ccc(NS(=O)(=O)c3cccs3)cc2)cc(Br)c1O	-1	5.6*	-5	2	6.0*
C=CCn1c(-c2csc(-c3ccccc3)n2)n[nH]c1=S	0	5.4*	0	2	3
O=C1N/C(=N/O)S/C1=C\c1ccccc1-n1cccn1	1	4.7*	-5	-5	3
Cc1cc(=O)oc(C)c1C(=O)NCCC(C)C	0	5.5*	-6	-3	5.0*
Cc1c(=O)n(OCc2ccccn2)c2ccccc2[n+]1[O-]	0	4.9*	-3	2	1
O=C(NCC1COc2ccccc2O1)c1ccc(NC(=O)c2cccc(F)c2)cc1 (configuration not stated)	0	.	.	-2	.
O=C1C=C(c2ccc(O)cc2)C[C@@H](c2ccc3c(c2)OCO3)C1	0	6.8*	-8	-1	2
O=C(N/N=C/c1ccc([N+](=O)[O-])cc1)c1cccs1	0	5.4*	-4	1	5.0*

Bioassay records (PubChem)
